# Calls of active or inactive are those of the source. How the source made its calls: active means hit-call score of the fitted dose curve at least 0.9, where 1 is the maximum; inactive means score below 0.9.
# Read-out: Ezrin (EZR), EZR (gene 7430)
# Assay: LTEA_HepaRG_EZR: Life Technologies and Expression Analysis (LTEA) Assay for Ezrin (EZR) using HepaRG (AID 2283491)
# Settings: mRNA level, 48 h; actives raise or lower the signal
# Method: It is a marker of Cellular remodeling.Data from the assay component LTEA_HepaRG_EZR was analyzed into 1 endpoint. This assay endpoint, LTEA_HepaRG_EZR, was analyzed with bidirectional fitting relative to DMSO as the negative control and baseline of activity. Using a type of inducible reporter, measures of mRNA induction for gain or loss-of-signal activity can be used to understand regulation of transcription factor activity. To generalize the intended target to other relatable targets, this assay endpoint is annotated to the membrane protein intended target family, where the subfamily is Cellular remodeling.
# A total of 1060 chemcials from the ToxCast library were tested in eight-point concentration-response experiments. Cell culture and cytotoxicity assays were conducted at Thermo Fisher Scientific's Custom Services facility (Madison, WI). A single lot of human HepaRG cells (Thermo Fisher Scientific, Frederick, MD) was used for the cell culture experiments. 96-well format collagen type I coated plates of human HepaRG cells were prepared using established methods. Briefly, cryopreserved HepaRG cells were thawed, plated at a density of approximately 100,000 cells/well in HepaRG Thaw, Plate, and General Purpose media (HPRG770, Thermo Fisher Scientific), and incubated for 48 hours. 0.5% DMSO was selected as vehicle control to balance the requisite need of DMSO in HepaRG cultures to maintain differentiation (for example, baseline metabolism, proportions of hepatocytes vs. cholangiocytes), while enabling further hepatic receptor pathway activation (for example, PXR and CAR) in response to chemical exposure. 48 hours after plating, the culture medium was replaced with HepaRG Serum-Free Incudtion Media. Cells were exposed to each test chemical in duplicate and maintained in CO2 incubators for another 48 hours. Chemical plates were thawed to room temperature and 200x concentrations of treatment groups were prepared. 8-point conentration-reponse curves were made with the highest exposure at 100 uM, followed by half-log dilutions, all in 0.5% DMSO. Each test plate contained variouse controls, induction positive controls (1mM phenobarbital), cytotoxicity positive controls ([…] aflatoxin B1), vehicle controls (0.5% DMSO), and total lysis controls (0.5% DMSO). Cell morphology images were taken using an Essen IncuCyte FLR automated microscope, with six 96-well plates imaged in about 24 minutes. Images were captured and exported and JPEG files. Spent culture media was transfered to black-well plates for the LDH assay, and remaining media was sorted at -80 C for later use. Cells were treated with RLT buffer and frozen until shipped for gene expression analysis. Total RNA was isolated from the cell suspension in 75 uL of Buffer RLT (Qiagen, Germantown, MD 20874) by Quintiles/Expression Analysis (Durham, NC) using a custom isolation procedure. Total RNA from each plate well was transferred to a preamplification plate. Fluidigm's 96.96 Dynamic ArrayTM (Fluidigm, Amsterdam, the Netherlands) technology was used for gene expression analyses by quantitative reverse transcription polymerase chain reaction (qRT-PCR, performed by Quintiles/Expression Analysis, Durham, NC)89. Standard TaqManTM Assays (Applied Biosystems/ThermoFisher Scientific, Foster City, CA) were used to assess the expression of 93 genes selected based on their selectivity and sensitivity to important hepatic receptors known to be modulated by environmental chemicals; importance in human hepatocyte functionality; and hepatotoxicity. Three "housekeeping" endogenous control genes were also included and used for normalization: actin beta (ACTB), Glyceraldehyde 3 phosphate dehydrogenase (GAPDH) and RNA Polymerase II Subunit A (POLR2A). qRT-PCR was conducted according to the manufacturer's protocol.
SMILES,outcome,AC50
Nc1ccc2ccccc2c1,inactive,
CCOP(=S)(Oc1ccc([N+](=O)[O-])cc1)c1ccccc1 (stereo not given),inactive,
CN(C)C(=O)Cl,inactive,
Cc1ccc([N+](=O)[O-])cc1C,inactive,
CCOC(=O)c1ccccc1C(=O)OCC,inactive,
CCOP(=S)(OCC)SCSCC,inactive,
CCNc1nc(Cl)nc(NC(C)(C)C)n1,inactive,
O=[N+]([O-])c1ccc(Cl)c(Cl)c1,inactive,
Nc1cc2c3c(c1)C(c1ccccc1)=N[C@@H](NC(=O)c1cccnc1)C(=O)N3CC2,inactive,
Nc1ccc(Cl)cc1,inactive,
CCCCN(CCCC)N=O,inactive,
Cc1ccc(N)cc1N,inactive,
CCOc1ccc(C(C)(C)COCc2cccc(Oc3ccccc3)c2)cc1,inactive,
CCOS(=O)(=O)OCC,inactive,
c1nc[nH]n1,inactive,
ClC(Cl)c1ccccc1,inactive,
OCC1CO1 (stereo not given),inactive,
O=C(O)C1C(C(=O)O)C2(Cl)C(Cl)=C(Cl)C1(Cl)C2(Cl)Cl (stereo not given),inactive,
Cc1ccc(O)cc1C,inactive,
CCCCc1ccccc1,inactive,

SMILES,outcome,AC50
c1cc2c3c(cccc3c1)CC2,inactive,
CC(Cc1ccc(OCC(=O)O)cc1)NCC(O)c1csc(C(F)(F)F)n1 (stereo not given),inactive,
CCCCCCCc1ccc(O)cc1,inactive,
ClC(Cl)(Cl)c1ccccc1,inactive,
O=[N+]([O-])c1ccccc1,inactive,
Cc1cccc(N)c1,inactive,
c1ccc(OP(Oc2ccccc2)Oc2ccccc2)cc1,inactive,
[N-]=[N+]=[N-],,50 µM (active)
CCC1(c2ccccc2)C(=O)N=C(O)NC1=O (stereo not given),inactive,
O=P1(N(CCCl)CCCl)NCCCO1 (stereo not given),inactive,
O=P(Oc1ccccc1)(Oc1ccccc1)Oc1ccccc1,inactive,
CC(Cl)(Cl)C(=O)O,inactive,
CCN(CC)c1ccccc1,inactive,
CC(C)(C)OOC(C)(C)C,inactive,
CSC(C)(C)C=NO,inactive,
c1ccc2c(c1)Nc1ccccc1S2,inactive,
ClC1=C(Cl)C2(Cl)C3C(Cl)C(Cl)CC3C1(Cl)C2(Cl)Cl (stereo not given),inactive,
COCCOCCO,inactive,
CCCCN(CCCC)SN(C)C(=O)Oc1cccc2c1OC(C)(C)C2,inactive,
O=C(O)C(Cl)Cl,inactive,

# From PubChem BioAssay (EPA / NIEHS)
